Laboratory results: PubChem BioAssay
Calls of active or inactive are those of the source.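 Rule for the calls, unless noted: active = fluorescence slope after compound addition differing from the mean of all screened samples at 99.7% confidence, in either direction; inactive = the rest.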

Assays:
[1] = inhibitors of TNFa-induced NFkB p65 translocation, primary screen, imaging, HUVEC, MLSMR starter and 10KST1 sets (AID 438;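 active = inhibition above 20% together with a positive visual image hit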;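 note: compound added about 3h40 before a 20 min TNFalpha stimulation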;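 for inhibition: signal is the nuclear over cytoplasmic p65 intensity ratio per well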); settings: HUVEC TNFa-induced p65 nuclear translocation; cell count: measured here: nuclei count (cytotoxicity indicator), at 2.08 µM; inhibition: at 2 µM, stronger effect = higher value, 0% TNFa-plus-vehicle, 100% no-TNFa wells
[2] = inhibitors of mutant huntingtin aggregation, primary screen, imaging, exon1htt(103Q)mCFP cells, high-content imaging (AID 483;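 active = visual image review flags a hit and inhibition of aggregation exceeds 20%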;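 note: compound exposure lasted 3 days before fixation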;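 for nuclei count: percent of the per-plate median nuclei count of sample wells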); settings: exon1htt(103Q)mCFP cell line, aggregate imaging, at 2 µM; inhibition of aggregation: stronger effect = higher value; nuclei count: measured here: cell count, toxicity
[3] = inhibitors of E-selectin induction by TNFa, primary screen, imaging, HUVEC, immunofluorescence, MLSMR starter and 10KST1 sets (AID 487;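 active = visually confirmed hit in the image check and inhibition above 20%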;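 for inhibition: signal is fraction of cell area covered by stained E-selectin grains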;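 for nuclei count: 100% = median nuclei count of all wells on the same plate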); settings: HUVEC TNFalpha-induced E-selectin immunofluorescence imaging, at 2 µM; inhibition: stronger effect = higher value; nuclei count: measured here: cell number, toxicity
[4] = target: Voltage-gated potassium channel subunit beta-2 (Rattus norvegicus) (UniProt P62483); test: KvBeta enzyme negative modulators, primary screen, biochemical, NADPH fluorescence (AID 622;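 active = fluorescence slope higher than the sample average by over 3 SD, cut at about -0.22 in these data, passing the limit was not always enough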;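 note: slope of raw intensity against log time taken from 70 to 1610 s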); settings: recombinant KvBeta, 4-cyanobenzaldehyde reduction, at 10 µM, stronger effect = higher value
[5] = target: Voltage-gated potassium channel subunit beta-2 (Rattus norvegicus) (UniProt P62483); test: KvBeta positive modulators, primary screen, biochemical, NADPH fluorescence (AID 623;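 active = NADPH fluorescence slope more negative than the mean of all samples by about 3 SD, 99.7% confidence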;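 note: fluorescence intensity change per second fitted from 20 to 320 s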); settings: Recombinant KvBeta, NADPH fluorescence decrease slope, 10 min; at 10 µM; stronger effect = lower value
[6] = target: Alpha-2C adrenergic receptor (Homo sapiens) (UniProt P18825); test: modulators of alpha2C/GIRK thallium flux, primary screen, cell-based, HEK293 alpha2C/GIRK1/2 (AID 624); settings: thallium flux BTC fluorescence, at 10 µM, actives lie on both sides;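 note: slope of fluorescence ratio to pre-addition baseline per second over 15 to 24 s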
[7] = inhibitors of Sendai virus-induced IRF3 signaling, primary screen, TLR/RLR signaling modifier project, cell-based, Sendai virus stimulus, luciferase, 10K MLSCN set (AID 602276;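 active = inhibition at or above 50% at 10 µM; inactive = inhibition below 50%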;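 note: firefly luciferase from ISG56 promoter only with Renilla not read in this screen; 0% = Sendai virus plus DMSO and 100% = medium plus DMSO without virus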); settings: HEK293 RL24 IRF3 luciferase reporter, at 10 µM, stronger effect = higher value
[8] = inhibitors of poly I:C-induced TLR3 signaling, primary screen, cell-based, poly I:C stimulus, luciferase, 10K MLSCN set (AID 602277;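 active = inhibition of the reporter signal at or above 50%; inactive = inhibition below 50%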); settings: HEK293-TLR3 RL24 IRF3 luciferase reporter, at 10 µM, stronger effect = higher value

Chain of Voltage-gated potassium channel subunit beta-2 (Rattus norvegicus) (P62483 whole entry, looked up): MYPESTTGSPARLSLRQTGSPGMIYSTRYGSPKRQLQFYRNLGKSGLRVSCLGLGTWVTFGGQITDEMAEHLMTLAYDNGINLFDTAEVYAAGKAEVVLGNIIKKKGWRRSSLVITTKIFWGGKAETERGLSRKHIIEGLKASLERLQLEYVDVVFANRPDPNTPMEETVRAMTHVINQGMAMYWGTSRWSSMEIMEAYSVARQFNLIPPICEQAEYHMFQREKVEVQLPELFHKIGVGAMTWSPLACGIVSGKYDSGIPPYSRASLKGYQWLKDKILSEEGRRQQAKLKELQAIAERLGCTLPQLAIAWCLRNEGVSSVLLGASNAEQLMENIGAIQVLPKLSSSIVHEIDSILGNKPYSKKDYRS
Chain of Alpha-2C adrenergic receptor (Homo sapiens) (P18825 whole entry, looked up): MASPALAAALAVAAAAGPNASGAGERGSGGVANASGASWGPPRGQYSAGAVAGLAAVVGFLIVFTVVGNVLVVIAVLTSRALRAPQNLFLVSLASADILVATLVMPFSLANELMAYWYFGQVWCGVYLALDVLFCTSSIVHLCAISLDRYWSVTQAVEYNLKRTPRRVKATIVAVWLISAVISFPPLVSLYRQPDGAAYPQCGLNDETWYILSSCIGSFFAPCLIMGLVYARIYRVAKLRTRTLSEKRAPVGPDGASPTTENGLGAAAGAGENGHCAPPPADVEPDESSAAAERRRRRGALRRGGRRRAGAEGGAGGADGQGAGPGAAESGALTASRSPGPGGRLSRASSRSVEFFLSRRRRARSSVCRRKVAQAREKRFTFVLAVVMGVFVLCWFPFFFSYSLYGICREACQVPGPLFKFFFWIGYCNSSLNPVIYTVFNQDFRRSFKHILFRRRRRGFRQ

For `COC(=O)c1ccccc1NC(=O)CC(NCc1ccccc1)C(=O)O` (centres undefined), the cell count [1] was 619, the inhibition [1] was -5% (inactive) and the inhibition of aggregation [2] was -34.3% (inactive). For the same compound, the nuclei count [2] was 124%, the inhibition [3] was -21.4% (inactive) and the nuclei count [3] was 116%. For the same compound, the fluorescence slope [4] was -0.418 (inactive), the NADPH fluorescence slope [5] was -8.7e-06 (inactive) and the slope [6] was 0.00289 (inactive). The inhibition [7] was -10.8% (inactive) and the inhibition [8] was 16.2% (inactive).

For `CCOc1cccc(-c2nnc3sc(COc4ccc(OC)cc4)nn23)c1`, the cell count [1] was 534, the inhibition [1] was 7.7% (inactive) and the inhibition of aggregation [2] was -2.2% (inactive). The nuclei count [2] was 95.7%, the inhibition [3] was -93.7% (inactive) and the nuclei count [3] was 118%. For the same compound, the fluorescence slope [4] was -0.433 (inactive), the NADPH fluorescence slope [5] was -3.1e-05 (inactive) and the slope [6] was 0.00731 (inactive). The inhibition [7] was 7.6% (inactive) and the inhibition [8] was 17.6% (inactive).

With `CCC(=O)Nc1ccc2nc(SCC(=O)N3CCCC3)sc2c1` the cell count [1] was 709, the inhibition [1] was -23.3% (inactive) and the inhibition of aggregation [2] was -2.1% (inactive). For the same compound, the nuclei count [2] was 102%, the inhibition [3] was -56.1% (inactive) and the nuclei count [3] was 122%. For the same compound, the fluorescence slope [4] was -0.503 (inactive), the NADPH fluorescence slope [5] was -2.8e-05 (inactive) and the slope [6] was 0.00507 (inactive). The inhibition [7] was -25.3% (inactive) and the inhibition [8] was -44.2% (inactive).

For `O=C(CSc1nc(N2CCCCC2)nc(N2CCCCC2)n1)Nc1nccs1`, the cell count [1] was 280, the inhibition [1] was -7% (inactive) and the inhibition of aggregation [2] was 5.5% (inactive). For the same compound, the nuclei count [2] was 96.9%, the inhibition [3] was -32.8% (inactive) and the nuclei count [3] was 72.8%. For the same compound, the fluorescence slope [4] was -0.531 (inactive), the NADPH fluorescence slope [5] was 7.9e-06 (inactive) and the slope [6] was 0.00662 (inactive). For the same compound, the inhibition [7] was 1.6% (inactive) and the inhibition [8] was 52.4% (active).

For `Cc1cc(NS(=O)(=O)c2ccccc2)no1`, the cell count [1] was 662, the inhibition [1] was -5.5% (inactive) and the inhibition of aggregation [2] was -5.5% (inactive). For the same compound, the nuclei count [2] was 97%, the inhibition [3] was -72.8% (inactive) and the nuclei count [3] was 122%. The fluorescence slope [4] was -0.56 (inactive), the NADPH fluorescence slope [5] was -5.2e-05 (inactive) and the slope [6] was 0.00728 (inactive). The inhibition [7] was 11.7% (inactive) and the inhibition [8] was 28.5% (inactive).

With `O=C(O)c1cccc(S(=O)(=O)N2CCOCC2)c1` the cell count [1] was 378, the inhibition [1] was -0.6% (inactive) and the inhibition of aggregation [2] was 12.5% (inactive). For the same compound, the nuclei count [2] was 95.2%, the inhibition [3] was 20.2% (inactive) and the nuclei count [3] was 99.4%. For the same compound, the fluorescence slope [4] was -0.472 (inactive), the NADPH fluorescence slope [5] was -0.000388 (inactive) and the slope [6] was 0.00562 (inactive). For the same compound, the inhibition [7] was -16% (inactive) and the inhibition [8] was -15.1% (inactive).

In the case of `O=C1OCc2cc(NC(=O)C3CCCO3)ccc21` (centres undefined), the cell count [1] is reported as 790, the inhibition [1] is reported as -8.1% (inactive) and the inhibition of aggregation [2] is reported as 13.1% (inactive). For the same compound, the nuclei count [2] was 111%, the inhibition [3] was -31.8% (inactive) and the nuclei count [3] was 111%. For the same compound, the fluorescence slope [4] was -0.379 (inactive), the NADPH fluorescence slope [5] was 5.7e-07 (inactive) and the slope [6] was 0.00421 (inactive). The inhibition [7] was 3.9% (inactive) and the inhibition [8] was 13.5% (inactive).

For `CCCCCn1c(CN2CCN(C(=O)c3ccco3)CC2)nc2c1c(=O)n(C)c(=O)n2C`, the cell count [1] was 726, the inhibition [1] was -14.6% (inactive) and the inhibition of aggregation [2] was -17.8% (inactive). The nuclei count [2] was 103%, the inhibition [3] was -13.1% (inactive) and the nuclei count [3] was 113%. For the same compound, the fluorescence slope [4] was -0.57 (inactive), the NADPH fluorescence slope [5] was -5.2e-05 (inactive) and the slope [6] was 0.00727 (inactive). The inhibition [7] was 1.47% (inactive) and the inhibition [8] was 11.3% (inactive).

In the case of `CN(CC(=O)Nc1nccs1)S(=O)(=O)c1ccc(F)cc1`, the cell count [1] is reported as 352, the inhibition [1] is reported as -6.5% (inactive) and the inhibition of aggregation [2] is reported as -4.8% (inactive). The nuclei count [2] was 110%, the inhibition [3] was -35.4% (inactive) and the nuclei count [3] was 101%. For the same compound, the fluorescence slope [4] was -0.465 (inactive), the NADPH fluorescence slope [5] was -9.5e-06 (inactive) and the slope [6] was 0.00636 (inactive). For the same compound, the inhibition [7] was -24.4% (inactive) and the inhibition [8] was 1.06% (inactive).

With `C=CCn1c(COc2ccc(Cl)cc2)nnc1SCC(=O)N1CC(=O)Nc2ccccc21` the cell count [1] was 315, the inhibition [1] was 1.9% (inactive) and the inhibition of aggregation [2] was -0.9% (inactive). For the same compound, the nuclei count [2] was 104%, the inhibition [3] was -6.5% (inactive) and the nuclei count [3] was 110%. The fluorescence slope [4] was -0.425 (inactive), the NADPH fluorescence slope [5] was -2.1e-05 (inactive) and the slope [6] was 0.00537 (inactive). For the same compound, the inhibition [7] was 3.41% (inactive) and the inhibition [8] was 4.64% (inactive).

With `Cc1ccccc1Cn1cc(/C=N/n2cnnc2)c2ccccc21` the cell count [1] was 416, the inhibition [1] was 12% (inactive) and the inhibition of aggregation [2] was 18.9% (inactive). The nuclei count [2] was 68%, the inhibition [3] was 27.1% (inactive) and the nuclei count [3] was 113%. The fluorescence slope [4] was -0.436 (inactive), the NADPH fluorescence slope [5] was 2.8e-05 (inactive) and the slope [6] was 0.00391 (inactive). For the same compound, the inhibition [7] was -7.96% (inactive) and the inhibition [8] was 21.3% (inactive).

For `COC(=O)CN(c1ccc(C)c(Cl)c1)S(C)(=O)=O`, the cell count [1] was 322, the inhibition [1] was 4% (inactive) and the inhibition of aggregation [2] was -11.9% (inactive). The nuclei count [2] was 117%, the inhibition [3] was 13.8% (inactive) and the nuclei count [3] was 110%. For the same compound, the fluorescence slope [4] was -0.506 (inactive), the NADPH fluorescence slope [5] was -4.6e-05 (inactive) and the slope [6] was 0.00698 (inactive). The inhibition [7] was 13.7% (inactive) and the inhibition [8] was 19.8% (inactive).

In the case of `Clc1cccc(-c2nnc(-c3ccccc3)o2)c1`, the cell count [1] is reported as 610, the inhibition [1] is reported as -15.9% (inactive) and the inhibition of aggregation [2] is reported as -13.5% (inactive). For the same compound, the nuclei count [2] was 110%, the inhibition [3] was 4.7% (inactive) and the nuclei count [3] was 124%. The fluorescence slope [4] was -0.391 (inactive), the NADPH fluorescence slope [5] was 3.1e-05 (inactive) and the slope [6] was 0.00595 (inactive). The inhibition [7] was -18.1% (inactive) and the inhibition [8] was -47% (inactive).

With `COc1ccc(OCCN2C(=O)NC(C)(c3ccc(C)cc3)C2=O)cc1` (centres undefined) the cell count [1] was 391, the inhibition [1] was -14.7% (inactive) and the inhibition of aggregation [2] was -4.1% (inactive). The nuclei count [2] was 108%, the inhibition [3] was -84.6% (inactive) and the nuclei count [3] was 138%. For the same compound, the fluorescence slope [4] was -0.496 (inactive), the NADPH fluorescence slope [5] was -6.9e-05 (inactive) and the slope [6] was 0.00469 (inactive). The inhibition [7] was 12.5% (inactive) and the inhibition [8] was 5.61% (inactive).
